Experimental findings from PubChem BioAssay (NCATS) are described below.

Several values for one entry are separate records, joined by “and”; a condition that tells them apart may be missing. Identical values can stand only once. Results filed as inconclusive are left out. More than one record can exist for a structure, and the calls need not agree. Activity calls are given as the source filed them. Calls follow the shape of the dose curve; as a rule, active = well fitted curve in the direction sought with a large enough effect; inconclusive = small, poorly fitted or top-dose-only effect, or another doubt; inactive = no such curve, though single readings can be large; an effect the other way counts as inactive or inconclusive.

Test [1] is described as follows: Quantitative highthroughput screen to assess conditional lethalithy of NOMO1 cells grown in RPMI1640 with untreated serum (RPMI+s) (AID 1963876). Also: nearly all actives have a fitted effect of over 35% in size.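 As to viability: 100% = DMSO wells and 0% = empty wells without cells.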 The gist of the method:
(§1)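 Each medium arm—HPLM with 10% dialyzed FBS, or RPMI1640 with 5 mM glucose and 10% untreated or dialyzed FBS—was screened against an 11-point, 3-fold compound titration for 48 h at 37 °C, with CellTiter-Glo luminescence as endpoint.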

Test [2] can be described thus: Quantitative highthroughput screen to assess conditional lethalithy of NOMO1 cells grown in RPMI1640 with dialyzed fetal bovine serum (RPMI+ds) (AID 1963877). Also: nearly all actives have a fitted effect of over 30% in size.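 As to viability: series mostly up to about 46 µM; 100% = DMSO control wells and 0% = empty wells.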 In short, it runs like this:
as §1

Test [3] in a line: Quantitative highthroughput screen to assess conditional lethalithy of NOMO1 cells grown in Human Plasma-Like Medium with dialyzed fetal bovine serum (HPLM+ds) (AID 1963878). Also: nearly all actives have a fitted effect of over 35% in size.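 As to viability: 100% = DMSO wells and 0% = empty wells on each plate.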 In short, it runs like this: as §1
Test [4] can be described thus: Quantitative highthroughput screen to assess conditional lethalithy of P12 Ichikawa cells grown in Human Plasma-Like Medium with dialyzed fetal bovine serum (HPLM+ds) (AID 1963879). Also: nearly all actives have a fitted effect of over 35% in size. As to viability: series mostly up to about 46 µM. Conditions: Potency: viability. In short, it runs like this: as §1
Test [5] is described as follows: Quantitative highthroughput screen to assess conditional lethalithy of P12 Ichikawa cells grown in RPMI1640 with untreated serum (RPMI+s) (AID 1963881). Also: nearly all actives have a fitted effect of over 35% in size.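 As to viability: series mostly up to about 46 µM; 100% = DMSO wells and 0% = empty wells without cells.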 To be noted: Potency: viability. The gist of the method: as §1
Test [6] is described as follows: Quantitative highthroughput screen to assess conditional lethalithy of SEM cells grown in Human Plasma-Like Medium with dialyzed fetal bovine serum (HPLM+ds) (AID 1963882). Also: nearly all actives have a fitted effect of over 35% in size. As to viability: series mostly up to about 46 µM. In short, it runs like this: as §1
Test [7] in a line: Quantitative highthroughput screen to assess conditional lethalithy of SEM cells grown in RPMI1640 with unreated serum (RPMI+s) (AID 1963883). Also: nearly all actives have a fitted effect of over 35% in size.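 As to viability: 100% = DMSO wells and 0% = empty wells without cells.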 In short, it runs like this: as §1
Test [8] is described as follows: Quantitative highthroughput screen to assess conditional lethalithy of SEM cells grown in RPMI1640 with dialyzed fetal bovine serum (RPMI+ds) (AID 1963884). Also: nearly all actives have a fitted effect of over 35% in size.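 As to viability: series mostly up to about 46 µM; 100% = DMSO control wells and 0% = empty wells without cells.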 In short, it runs like this:
as §1

The nature of test [9]: Quantitative highthroughput screen to assess conditional lethalithy of P12 Ichikawa cells grown in RPMI1640 with dialyzed fetal bovine serum (RPMI+ds) (AID 1963880). Also: nearly all actives have a fitted effect of over 35% in size.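 As to viability: 100% = DMSO wells and 0% = empty wells on each plate.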 Conditions: Potency: P12-Ichikawa viability. The gist of the method:
as §1

The nature of test [10]: Cellular viability qHTS for adrenocortical cancer (ACC) cell line SW-13 (AID 1963989). Also: nearly all actives have a fitted effect of over 65% in size.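 As to activity (max response): cells grown in serum-free medium with ITS supplement; % is scaled to controls: 0 for no effect and ±100 for the full control effect.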 To be noted: SW-13 ACC cells viability, CellTiter-Glo, 48 h; activity (max response): stronger effect = lower value. The gist of the method: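 IC50 and maximal-response values come from four-parameter logistic fits of titration data. SW-13 cells in serum-free medium received compounds (up to 46 uM final) for 48 h before CellTiter-Glo luminescence.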
A general note: qHTS replaces the single test concentration by a dilution series.

Test [11] is described as follows: Cellular viability qHTS for adrenocortical cancer (ACC) cell line NCI-H295R (AID 1963990). Also: nearly all actives have a fitted effect of over 60% in size. The gist of the method:
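Adrenocortical carcinoma cells, suspended at 300 000 cells/mL in serum-free DMEM plus ITS, rested overnight before pin transfer of compound. After two days' incubation, ATP-dependent luminescence was recorded and curve-fitted.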
Potency is read from the fitted curve at half-maximal effect.

In the case of `NC(=O)c1ncn([C@@H]2O[C@H](CO)[C@@H](O)[C@@H]2O)c1O`, the Potency entry in test [1], in test [2], in test [3], in test [4], in test [5] and in [6] was “inactive” each time. Also, the Potency entry in test [7] and in [8] was “inactive” throughout.
For `CC1(C)OC2CC3C4CC(F)C5=CC(=O)C=CC5(C)C4C(O)CC3(C)[C@]2(C(=O)CO)O1` (stereo partly drawn), the Potency entry in test [1], in test [2] and in test [3] was “inactive” throughout. The Potency in [6] was 2.35 µM (active).
Consider `O=C(C[C@@H]1CC=CCCC(=O)O[C@H](c2ccccc2)CNC1=O)NCc1ccc(Cl)cc1`, for which the Potency entry in test [1], in test [2], in test [3], in test [9], in [5] and in [6] was “inactive” in each case. Besides, the Potency result in test [7] and in test [8] was “inactive” in each case.
Turning to `C=CC1=C(C(=O)O)N2C(=O)[C@@H](NC(=O)C(=NO)c3csc(N)n3)[C@H]2SC1`, the Potency entry in test [1], in [2], in test [3], in test [5], in test [6] and in test [7] was “inactive” throughout. In test [8], the Potency result is “inactive”.
As for `COc1cc2nc(-c3ccc(N4CCN(C)CC4)cc3)nc(NCCN3CCOCC3)c2cc1OC`, the Potency in [1] is 1.66 µM (active); in test [2], 0.743 µM (active); in test [3], 0.526 µM (active); in test [9], 2.64 µM (active); in test [5], 2.96 µM (active); in [8], 0.372 µM (active). Further, the Potency was 17.8 µM (active) in test [10] and 3.55 µM (active) in [11].
Regarding `CCOc1cc(N)c(Cl)cc1C(=O)NCC1CN(Cc2ccc(F)cc2)CCO1` (stereo not drawn), the Potency entry in test [1], in test [2], in [3], in test [5], in test [6] and in [7] was “inactive” in each case. Also, the Potency entry in [8] and in test [11] was “inactive” each time. Besides, in [10], the activity (max response) is -20% (inactive) and -11.9% (inactive).
Consider `O=C(N[C@H](CO)[C@H](O)c1ccc([N+](=O)[O-])cc1)C(Cl)Cl`, for which the Potency result in test [1], in test [2], in test [3], in test [7], in [8] and in [11] was “inactive” throughout. For the same compound, the Potency in [5] was 20.9 µM (active).
Consider `O=C1NC(=O)C(=Cc2ccc3nccc(-c4ccncc4)c3c2)S1`, for which the Potency in test [1] is 2.64 µM (active); in test [2], 1.32 µM (active); in test [3] it was 0.662 µM (active); in test [9], 1.87 µM (active); in test [6], 0.935 µM (active); in [7] it was 0.935 µM (active).
Regarding `CCN(CC)CCOc1ccc(Cc2ccccc2)cc1`, the Potency in [1] was 10.5 µM (active); in test [3], 7.43 µM (active); in test [7], 4.18 µM (active); in test [8], 8.33 µM (active); in test [11], 18.4 µM (active) and inactive. The Potency result in test [2] and in test [5] was “inactive” in each case. In [10], the activity (max response) was -24% (inactive).
Regarding `CC(=O)OCC(=O)[C@@]12N=C(C)O[C@H]1C[C@H]1[C@@H]3CCC4=CC(=O)C=C[C@]4(C)[C@@H]3[C@@H](O)C[C@@]12C`, the Potency entry in test [1], in test [2] and in [3] was “inactive” in each case. Moreover, the Potency in [4] was 4.18 µM (active); in test [7], 23.5 µM (active); in test [8] it was 20.9 µM (active).
Consider `COc1cccc2c1C(=O)c1c(O)c3c(c(O)c1C2=O)C[C@@](O)(C(C)=O)C[C@H]3O[C@H]1C[C@H](N)[C@H](O)[C@H](C)O1`, for which the Potency in test [1] is 0.264 µM (active); in [2], 0.235 µM (active); in [3] it was 0.264 µM (active); in test [9] it was 0.209 µM (active); in test [5] it was 0.209 µM (active); in test [6], 0.0833 µM (active). Also, the Potency in [7] was 0.0469 µM (active); in test [8] it was 0.0833 µM (active).
As for `CN(N=O)C(=O)N[C@H]1C(O)OC(CO)[C@@H](O)[C@H]1O` (stereo partly drawn), the Potency result in test [1], in test [2], in [3], in [9] and in [5] was “inactive” each time.
Take `CNC(=O)[C@H](CC1=CN=C2C=CCC=C12)NC(=O)[C@@H](CC(=O)NO)CC(C)C`: the Potency was 8.33 µM (active) in [1], 8.33 µM (active) in test [2] and 5.9 µM (active) in [3]. For the same compound, the Potency result in [6], in test [7] and in test [8] was “inactive” each time.
With `Cc1c(C)c2c(c(C)c1O)CCC(C)(COc1ccc(CC3SC(=O)NC3=O)cc1)O2` (stereo not drawn), the Potency result in test [1], in test [2], in test [3], in [4] and in [11] was “inactive” each time. The Potency in test [6] is 16.6 µM (active).
Consider `CC(C)CN(C[C@@H](O)[C@H](Cc1ccccc1)NC(=O)O[C@H]1CO[C@H]2OCC[C@H]21)S(=O)(=O)c1ccc(N)cc1`, for which the Potency entry in test [1], in test [2] and in [3] was “inactive” in each case. For the same compound, the Potency in test [6] was 3.72 µM (active).
In the case of `Nc1ncn([C@@H]2O[C@H](CO)[C@@H](O)[C@@H]2O)c(=O)n1`, the Potency in test [1] was 16.6 µM (active); in test [2] it was 7.43 µM (active); in [3], 16.6 µM (active); in [6] it was 9.35 µM (active); in [7], 10.5 µM (active); in [8], 4.69 µM (active).
Regarding `COc1ccc2ccc(=O)oc2c1CC=C(C)C`, the Potency result in test [1], in [2], in test [3] and in test [6] was “inactive” in each case.
`O=C(O)[C@H]1O[C@H](Oc2cc3oc(-c4ccccc4)cc(=O)c3c(O)c2O)[C@H](O)[C@@H](O)[C@H]1O`: the Potency entry in test [1], in [2] and in [3] was “inactive” each time. The Potency in [5], in test [6] and in test [7] was 18.7 µM (active) each time.
With `O=C(NCc1ccccc1)[C@H](Cc1ccccc1)NC(=O)[C@@H]1O[C@@H]1C(=O)NCCc1ccc(O)cc1`, the Potency entry in test [1], in [2], in [3], in [9] and in test [6] was “inactive” in each case.
For the compound `CC(Cc1ccc(O)c(O)c1)(NN)C(=O)O` (stereo not drawn), the Potency entry in [1], in test [2], in test [3], in test [4], in test [6] and in test [11] was “inactive” throughout. For the same compound, the activity (max response) in [10] was 0.463% (inactive).
As to `COc1cc(O)c2c(c1)C1OC1C[C@H](O)[C@H](O)C(=O)C=CC[C@H](C)OC2=O` (stereo partly drawn), the Potency in [1] is 13.2 µM (active); in [2], 13.2 µM (active); in [3] it was 10.5 µM (active); in test [9], 18.7 µM (active); in test [5], 18.7 µM (active); in test [6], 4.69 µM (active). Further, the Potency in test [7] is 7.43 µM (active); in [8], 4.18 µM (active); in [10] it was 15.8 µM (active); in test [11], 15.8 µM (active).
